# Several values for one entry are separate records, joined by “and”; a condition that tells them apart may be missing. Equal values may be shown once. Results filed as inconclusive are left out. A structure can be active in one record and inactive in another. Activity calls are given as the source filed them.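 Rule for the calls, unless noted: active = thallium flux through the channel raised or lowered by more than 3 SD from vehicle-only wells, actives on both sides; inactive = the rest.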
# Tests used:
# [1] = tested on: Neuropilin-2 / VEGF-C interaction (human); assay: inhibitors of NRP2–VEGF-C binding, biochemical, microplate binding format, z-score (AID 743281; call rule not given here); conditions: microplate NRP2/VEGF-C binding assay; stronger effect = lower value
# [2] = modulation of C. elegans fzo-1 (AID 1259413; call rule not given here;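 note: fzo-1 mutant C. elegans worms in liquid wells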); conditions: C. elegans fzo-1 modulator screen, mean read-out; stronger effect = higher value
# [3] = viability rescue of complex I mutant cybrids, primary screen, cell-based, galactose medium, ATP luminescence (AID 1645843;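 active = z-score of at least 1.8 in each of two replicates, scored against plate mean and spread of sample wells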;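 note: positive z means more ATP and so rescue of galactose-driven cybrid death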); conditions: complex I mutant cybrid cells, 72 h, stronger effect = higher value
# [4] = tested on: F380Y/beta1; assay: modulators of BK channel variants, profiling panel, selectivity assay, cell-based, U2OS BacMam, thallium flux, beta subunits (AID 1259406); conditions: at 30 µM;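 note: initial slope of Thallos dye fluorescence rise after thallium is added; log ratio against the mean of 0.3% DMSO vehicle wells on the same plate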
# [5] = tested on: F380Y/beta4; assay: as above; conditions: at 30 µM
# [6] = target: Calcium-activated potassium channel subunit alpha-1 (Homo sapiens) + Leucine-rich repeat-containing protein 26 (Homo sapiens) (UniProt Q12791+Q2I0M4); assay: as above; conditions: F380Y/Slo1WT/gamma1, at 30 µM
# Sequence of Calcium-activated potassium channel subunit alpha-1 (Homo sapiens) + Leucine-rich repeat-containing protein 26 (Homo sapiens) (Q2I0M4 whole entry, looked up, one chain of several): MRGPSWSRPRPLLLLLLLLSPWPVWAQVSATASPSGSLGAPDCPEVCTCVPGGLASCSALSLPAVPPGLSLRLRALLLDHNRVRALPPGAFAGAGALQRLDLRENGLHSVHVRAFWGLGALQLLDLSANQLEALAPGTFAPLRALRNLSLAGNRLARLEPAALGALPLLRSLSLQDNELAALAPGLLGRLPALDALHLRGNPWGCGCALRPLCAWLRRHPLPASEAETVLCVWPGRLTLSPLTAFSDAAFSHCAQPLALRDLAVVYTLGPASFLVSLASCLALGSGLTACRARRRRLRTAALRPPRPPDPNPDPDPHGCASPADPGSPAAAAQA
# [7] = tested on: R275C/beta4; assay: as above; conditions: at 30 µM
# [8] = tested on: Hepatitis C virus NS3 helicase; assay: HCV NS3 helicase inhibitors, primary screen, biochemical, fluorescence polarization, LOPAC1280 library (AID 687035; in the data active = inhibition above about 37%); conditions: Purified HCV NS3 helicase, Cy5-dT15 ssDNA binding fluorescence polarization; stronger effect = higher value; concentration not given here
# [9] = Cy5 fluorescence quenching or enhancement artefacts, artefact control for HCV NS3 helicase inhibitor project, biochemical, LOPAC1280 (AID 687037; call rule not given here); conditions: Cy5-DNA-NS3h complex fluorescence interference counterscreen
# [10] = phospholipid biosynthesis inhibitors in animal cells, primary screen, cell-based, LOPAC library, screen 4 (AID 1347384; call rule not given here); conditions: phospholipid biosynthesis inhibition screen, at 10 µM
# [11] = survival rescue of mitochondrial mutant cells in low glucose, primary screen, MELAS cybrids, Rieske KO mouse fibroblasts, CellTiter-Glo (AID 1508586;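 active = mean z-score across replicates of 1.96 or higher in either the MELAS or the Rieske mutant cell line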;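 note: z relative to plate mean and SD of compound and empty wells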)
# [12] = tested on: Aerobactin synthetase IucA (Klebsiella pneumoniae); assay: IucA aerobactin synthetase inhibitors, biochemical, Tocris library, absorbance (AID 1345561; call rule not given here;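 note: 100% = enzyme without compound and 0% = no enzyme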); conditions: purified IucA enzyme assay, absorbance (OD) read-out; stronger effect = lower value;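 tested at 8 µM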
# [13] = growth inhibition of DIPG glioma cells, dose response, cell-based, SU-DIPG-XIII, MIPE4.0, CellTiter-Glo, qHTS (AID 1347061; cut-off not given, nearly all actives have AC50 up to about 37 µM;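 note: cells exposed to compound for 48 hours before readout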); conditions: SU-DIPG-XIII viability, CellTiter-Glo ATP luminescence
# [14] = growth inhibition of DIPG glioma cells, dose response, cell-based, JHH-DIPG-1, MIPE4.0, CellTiter-Glo, qHTS (AID 1347062; cut-off not given, nearly all actives have AC50 up to about 27 µM); conditions: JHH-DIPG-1 viability, CellTiter-Glo ATP luminescence
# [15] = growth inhibition of DIPG glioma cells, dose response, cell-based, SU-DIPG-IV, MIPE4.0, CellTiter-Glo, qHTS (AID 1347063; cut-off not given, nearly all actives have AC50 up to about 30 µM;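 note: compound exposure lasted 48 hours before the viability readout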); conditions: SU-DIPG-IV viability, CellTiter-Glo ATP luminescence
# [16] = differential killing of epithelial or mesenchymal cells, primary screen, imaging, PC-3E GFP, TEM4-18 mCherry, co-culture (AID 1345086;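 active = compounds killing one labelled cell type while sparing the other, by normalised counts and ratio limits, not self-fluorescent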;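 for all read-outs here: cells exposed to compound for 72 h before imaging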;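 for red/green cell ratio (normalised): normalised mesenchymal count divided by normalised epithelial count so high means epithelial killing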); conditions: imaging cell counts, at 1 µM; for red/green cell ratio (normalised): actives lie on both sides
# [17] = MELAS cybrid survival, CellTiter-Glo 48 h, stronger effect = higher value
# [18] = Rieske KO mouse fibroblast survival, CellTiter-Glo 72 h
# [19] = counts scaled to control wells, 1 = unselective
# [20] = measured here: epithelial PC-3E GFP cell survival
# [21] = measured here: mesenchymal TEM4-18 mCherry cell survival
smiles,measurement,setting,value
CCOC(=O)C1(c2ccccc2)CCN(CCC(C#N)(c2ccccc2)c2ccccc2)CC1,z-score,[1],-0.718 (inactive)
same,mean signal,[2],215 (inactive)
same,z-score,[3],-1.88 (inactive)
same,log fold change Tl+ flux,[4],-0.0124 (inactive)
same,log fold change Tl+ flux,[5],0.0154 (inactive)
same,log fold change Tl+ flux,[6],-0.0542 (inactive)
same,log fold change Tl+ flux,[7],-0.00148 (inactive)
Oc1ccc2c3c1OC1C(O)CC[C@@]4(O)[C@@H](C2)N(CC2CCC2)CC[C@]314 (stereo partly drawn),z-score,[1],-0.335 (inactive)
same,mean signal,[2],241 (inactive)
C[N+]1(C)CCN(c2ccccc2)CC1,inhibition,[8],-1% (inactive)
same,fluorescence ratio (interference),[9],1 (inactive)
same,z-score,[1],-0.409 (inactive)
same,mean signal,[2],284 (inactive)
same,outcome,[10],inactive
same,z-score,[3],0.43 (inactive) and 1.15 (inactive)
same,log fold change Tl+ flux,[4],-0.0597 (inactive)
same,log fold change Tl+ flux,[5],0.0424 (inactive)
same,log fold change Tl+ flux,[6],-0.0251 (inactive)
same,log fold change Tl+ flux,[7],-0.0438 (inactive)
C[C@]12CCC(=O)C[C@@H]1CC[C@@H]1[C@@H]2CC[C@@]2(C)[C@H]1CC[C@]2(C)O,log fold change Tl+ flux,[4],-0.00468 (inactive)
same,log fold change Tl+ flux,[5],0.0289 (inactive)
same,log fold change Tl+ flux,[6],0.0101 (inactive)
same,log fold change Tl+ flux,[7],0.00195 (inactive)
C[C@]12CC[C@H]3[C@@H](CCC4=CC(=O)CC[C@@H]43)[C@@H]1CC[C@@H]2O,z-score,[11]; [17],0.634 (inactive)
same,z-score,[11]; [18],0.271
same,log fold change Tl+ flux,[4],0.000378 (inactive)
same,log fold change Tl+ flux,[5],0.0107 (inactive)
same,log fold change Tl+ flux,[6],0.0229 (inactive)
same,log fold change Tl+ flux,[7],-0.0252 (inactive)
CCCCC/C=C\C/C=C\C/C=C\C/C=C\CCCC(=O)Nc1ccc(O)cc1,z-score,[1],0.572 (inactive)
same,mean signal,[2],245 (inactive)
same,remaining activity,[12],113% (inactive)
same,z-score,[3],-0.695 (inactive)
CC[C@@H]1C=CC=CC[C@H](C)[C@@H](O)[C@@H](C)C(=O)[C@H](C)[C@@H](O)[C@H](C)C(=O)[C@H](C)[C@@H](O)[C@H](C)C=CC(=O)O[C@H]2[C@@H](C)[C@@H](CC1)O[C@@]1(CC[C@@H](C)[C@@H](C[C@H](C)O)O1)[C@@H]2C,log fold change Tl+ flux,[4],-0.604 (active)
same,log fold change Tl+ flux,[5],-0.693 (active)
same,log fold change Tl+ flux,[6],-0.117 (active)
same,log fold change Tl+ flux,[7],-0.0178 (inactive)
CC[C@@H](C(N)=O)N1CCCC1=O,inhibition,[8],-4% (inactive)
same,fluorescence ratio (interference),[9],1 (inactive)
same,z-score,[1],-0.78 (inactive)
same,mean signal,[2],234 (inactive)
same,outcome,[13],inactive
same,outcome,[14],inactive
same,outcome,[15],inactive
same,outcome,[10],inactive
same,z-score,[11]; [17],-0.985 (inactive) and 0.498 (inactive)
same,z-score,[11]; [18],0.204 and -0.0344
same,z-score,[3],0.685 (inactive) and 0.535 (inactive)
same,log fold change Tl+ flux,[4],-0.022 (inactive)
same,log fold change Tl+ flux,[5],0.0243 (inactive)
same,log fold change Tl+ flux,[6],-0.0482 (inactive)
same,log fold change Tl+ flux,[7],-0.0209 (inactive)
c1cncc(C2CCCN2)c1 (stereo not drawn),z-score,[1],-0.685 (inactive)
same,mean signal,[2],296 (inactive)
same,z-score,[3],0.385 (inactive)
COc1ccc(CCN)cc1OC,z-score,[1],-0.441 (inactive)
same,mean signal,[2],274 (inactive)
same,z-score,[11]; [17],0.19 (inactive)
same,z-score,[11]; [18],0.0302
same,z-score,[3],0.46 (inactive)
same,log fold change Tl+ flux,[4],0.00413 (inactive)
same,log fold change Tl+ flux,[5],-0.0433 (inactive)
same,log fold change Tl+ flux,[6],-0.00222 (inactive)
same,log fold change Tl+ flux,[7],-0.0169 (inactive)
C[C@]12CC[C@H](O)CC1=CC[C@@H]1[C@@H]2CC[C@@]2(C)[C@H]1CC[C@]2(C)O,log fold change Tl+ flux,[4],0.0442 (inactive)
same,log fold change Tl+ flux,[5],0.0285 (inactive)
same,log fold change Tl+ flux,[6],0.0157 (inactive)
same,log fold change Tl+ flux,[7],-0.00925 (inactive)
CS(=O)(=O)Nc1ccc(Cc2noc(-c3ccc4[nH]cc(CCN)c4c3)n2)cc1,z-score,[1],1.81 (inactive)
same,mean signal,[2],254 (inactive)
same,remaining activity,[12],103% (inactive)
same,z-score,[3],0.895 (inactive) and 2.6 (active)
same,log fold change Tl+ flux,[4],0.0172 (inactive)
same,log fold change Tl+ flux,[5],-0.0117 (inactive)
same,log fold change Tl+ flux,[6],-0.0241 (inactive)
same,log fold change Tl+ flux,[7],0.0477 (inactive)
O=C1CN=C(c2ccccc2)c2cc([N+](=O)[O-])ccc2N1,z-score,[1],1.12 (inactive)
same,mean signal,[2],253 (inactive)
same,z-score,[3],1.3 (inactive)
same,log fold change Tl+ flux,[4],-0.0368 (inactive)
same,log fold change Tl+ flux,[5],0.0387 (inactive)
same,log fold change Tl+ flux,[6],0.000443 (inactive)
same,log fold change Tl+ flux,[7],0.0133 (inactive)
CN1C2CC(=O)CC1[C@H](O)C2 (stereo partly drawn),red/green cell ratio (normalised),[16]; [19],0.81 (inactive)
same,normalised cell number,[16]; [20],1.25
same,normalised cell number,[16]; [21],1.01
C[C@]12CC[C@H](O)C[C@H]1CCC1C2CC[C@]2(C)[C@@H](C3=CC(=O)OC3)[C@@H](O)C[C@]12O (stereo partly drawn),red/green cell ratio (normalised),[16],0.39 (active)
same,normalised cell number,[16]; [20],0.91
same,normalised cell number,[16]; [21],0.35
CC[C@]1(O)CC[C@H]2[C@@H]3CCC4=CCCC[C@@H]4[C@H]3CCC21C (stereo partly drawn),outcome,[1],inactive
same,mean signal,[2],230 (inactive)
C/C=C(\C)C(=O)O[C@H]1C[C@@H](OC(C)=O)[C@@]2(C(=O)OC)CO[C@@H]3C2[C@]12CO[C@](O)(C(=O)OC)[C@H]2[C@](C)(C12O[C@@]1(C)[C@H]1C[C@H]2OC2OC=C[C@@]21O)[C@@H]3O (stereo partly drawn),red/green cell ratio (normalised),[16]; [19],1.21 (inactive)
same,normalised cell number,[16]; [20],0.89
same,normalised cell number,[16]; [21],1.08
COc1cc2c(c3oc4cccc(O)c4c(=O)c13)[C@@H]1C=CO[C@@H]1O2,red/green cell ratio (normalised),[16],0.95 (inactive)
same,normalised cell number,[16]; [20],1.04
same,normalised cell number,[16]; [21],0.98
C[C@@H]1CC[C@@]2(NC1)OC1CC3C4CC=C5C[C@@H](O)CC[C@]5(C)C4CC[C@]3(C)C1[C@@H]2C (stereo partly drawn),red/green cell ratio (normalised),[16]; [19],1.02 (inactive)
same,normalised cell number,[16]; [20],1.11
same,normalised cell number,[16]; [21],1.13
CC1NCCc2cc(O)c(O)cc21 (stereo not drawn),red/green cell ratio (normalised),[16]; [19],0.96 (inactive)
same,normalised cell number,[16]; [20],1.11
same,normalised cell number,[16]; [21],1.06
